Results filed as inconclusive are left out. The source made the active and inactive calls. Calls follow the shape of the dose curve; as a rule, active = well fitted inhibition curve with a large enough effect; inconclusive = small, poorly fitted or top-dose-only effect; inactive = flat fitted curve, though single readings scatter. Where a SMILES comes first, the peptide text is derived from it. [ ]: non-standard residue; d: D form. ξ: configuration not given here. ξPhe(βξ-Me) = CC(c1ccccc1)C(N)C(=O)O; GABA = NCCCC(=O)O
Key:
[1] = system: CRL-7250; assay: Cytotoxic Profiling of Annotated Libraries Using Quantitative High-Throughput Screening (AID 1296008); settings: Five cell lines viability, CellTiter-Glo ATP luminescence, 48-72 h; max response: stronger effect = lower value; as to max response: % is scaled to controls: 0 for no effect and ±100 for the full control effect
Method in brief: (§1)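 Cells exposed to compounds for 48 or 72 hr at 37 degrees Celsius. Viability read as ATP-coupled luminescence with CellTiter-Glo after 10 min at room temperature.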

[2] = system: HEK293; assay: as above; settings: Five cell lines viability, CellTiter-Glo ATP luminescence, 48-72 h; max response: stronger effect = lower value
Method in brief: as §1

[3] = system: HaCat; assay: as above; settings: Five cell lines viability, CellTiter-Glo ATP luminescence, 48-72 h; max response: stronger effect = lower value
Method in brief: as §1

[4] = system: KB-3-1; assay: as above; settings: Five cell lines viability, CellTiter-Glo ATP luminescence, 48-72 h; max response: stronger effect = lower value
Method in brief: as §1

[5] = system: NIH3T3; assay: as above; settings: Five cell lines viability, CellTiter-Glo ATP luminescence, 48-72 h; max response: stronger effect = lower value
Method in brief: as §1

[6] = system: HACAT; assay: qHTS assay to identify novel small-molecules to repurpose for Merkel cell carcinoma treatment (AID 1296009); settings: MCC and control cell lines, CellTiter-Glo viability, 72 h; at 44.8 µM (top of the series) unless noted
Method in brief: (§2)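 Cells were incubated with compound for 72 hr at 37 degree celsius before CellTiter-Glo addition. Luminescence was normalized with no-cell wells as full cytotoxicity and DMSO as baseline.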

[7] = system: HEK293T; assay: as above; settings: MCC and control cell lines, CellTiter-Glo viability, 72 h; series mostly up to 44.8 µM
Method in brief: as §2
Also: nearly all actives have a fitted effect of over 60% in size.

CC1CC(O)C2(C)C(C(=O)O)=CCCC2C1(C)CCc1ccoc1 (stereo not drawn)
inactive: max response [1] 0.739% | outcome [2] | outcome [3] | outcome [4] | max response [5] -2.92% | outcome [6] | Potency [7]

O=C(/C=C/c1ccc(O)cc1)OC[C@]12O[C@H]1[C@@H](O)[C@@H]1C=CO[C@@H](O[C@@H]3O[C@H](CO)[C@@H](O)[C@H](O)[C@H]3O)[C@@H]12
inactive: max response [1] -7.12% | outcome [2] | outcome [3] | max response [4] 8.48% | outcome [5] | outcome [6] inactive [at 17.4 µM] | Potency [7]

CC(=O)Oc1cc2c(s1)CCN([C@H](C(=O)C1CC1)c1ccccc1F)C2
inactive: max response [1] -0.62% | outcome [2] | outcome [3] | outcome [4] | max response [5] 3.19% | outcome [6] | Potency [7]

CCc1cc2c(=O)c(-c3nc4ccccc4s3)coc2c(CN2CCCCC2)c1O
inactive: max response [1] 0.116% | outcome [2] | outcome [3] | max response [4] -10.9% | max response [5] 2.93% | outcome [6] inactive [at 17.4 µM] | Potency [7]

O=C(O)Cc1nn(Cc2nc3cc(C(F)(F)F)ccc3s2)c(=O)c2nccnc12
inactive: outcome [1] | outcome [2] | outcome [3] | max response [4] 9.35% | max response [5] 3.31% | outcome [6] | Potency [7]

CCOC(=O)[C@H](CCc1ccccc1)CC1(C(=O)N[C@H]2CCc3ccccc3N(CC(=O)O)C2=O)CCCC1
inactive: max response [1] -3.46% | outcome [2] | outcome [3] | max response [4] -2.38% | max response [5] 3.76% | outcome [6] | Potency [7]

CC(=O)O[C@H]1CC[C@@]2(CI)C(=CC[C@@H]3[C@@H]2CC[C@]2(C)[C@@H]([C@H](C)CCCC(C)C)CC[C@@H]32)C1
inactive: max response [1] -3.01% | outcome [2] | max response [3] 4.89% | outcome [4] | outcome [5] | outcome [7] inactive [at 9.27 µM]

O=C1NCc2nc3ccccc3c(=O)n2C1Cc1c[nH]c2ccccc12 (stereo not drawn)
inactive: max response [1] -3.24% | outcome [2] | max response [3] 1.57% | max response [4] 3.31% | outcome [5] | Potency [7]

COC1=Cc2c(nc3n(c2=O)C(C)C(=O)NC3(O)C(C)C)OC=C1 (stereo not drawn)
inactive: outcome [1] | outcome [2] | max response [3] 4.53% | max response [4] 6.94% | max response [5] 2.45% | Potency [7]

COc1cc(CCc2ccccc2)c(C(=O)O)c2c1CC(C(C)(C)O)O2 (stereo not drawn)
inactive: outcome [1] | outcome [2] | outcome [3] | outcome [4] | outcome [5] | outcome [6] | Potency [7]

CC(C)CC1NC(=O)C(C(C)c2ccccc2)NC(=O)C(C(C)C)NC(=O)C(C)NC(=O)CCCNC(=O)C(Cc2c[nH]c3ccccc23)NC(=O)C(C)NC1=O (stereo not drawn) (cyclo([GABA]AV[ξPhe(βξ-Me)]LAW); configuration not given here)
inactive: max response [1] -5.31% | outcome [2] | outcome [3] | outcome [4] | max response [5] 3.96% | outcome [6] inactive [at 17.4 µM] | Potency [7]

CC1(C)C(O)CCC2(C)C1C(O)C=C1COC(=O)C12O (stereo not drawn)
inactive: max response [1] 2.08% | outcome [2] | outcome [3] | max response [4] 5.78% | max response [5] 0.735% | outcome [6] | Potency [7]

C[C@@H]1O[C@@H](O[C@H]2[C@H](OC(=O)[C@]34CCC(C)(C)C[C@H]3C3=CCC5[C@@]6(C)C[C@H](O)[C@H](O[C@@H]7O[C@H](CO[C@@H]8OC[C@H](O)[C@H](O)[C@H]8O)[C@@H](O)[C@H](O)[C@H]7O)C(C)(C)C6CC[C@@]5(C)[C@]3(C)C[C@H]4O)OC[C@@H](O)[C@@H]2O)[C@H](O)[C@H](O[C@@H]2OC[C@](O)(CO)[C@H]2O)[C@H]1O[C@@H]1OC[C@H](O)[C@H](O[C@@H]2OC[C@@H](O)[C@H](O)[C@H]2O)[C@H]1O (stereo partly drawn)
inactive: max response [1] -6.86% | outcome [2] | outcome [3] | outcome [4] | max response [5] -1.57% | outcome [6] inactive [at 9.27 µM] | outcome [7] inactive [at 9.27 µM]

CC(C)CC(=O)OC[C@H]1O[C@@](COC(=O)CC(C)C)(O[C@H]2O[C@H](CO)[C@@H](O)[C@H](O)[C@H]2O)[C@@H](OC(=O)CC(C)C)[C@@H]1OC(=O)CC(C)C
inactive: max response [1] -0.942% | outcome [2] | outcome [3] | max response [4] 9.19% | outcome [5] | outcome [6] inactive [at 17.4 µM] | Potency [7]

CC1(C)CCC2(C(=O)OC3OC(COC4OC(CO)C(O)C(O)C4O)C(O)C(O)C3O)CCC3(C)C(=CCC4C5(C)CCC(O)C(C)(C(=O)O)C5CCC43C)C2C1O (stereo not drawn)
inactive: outcome [1] | outcome [2] | max response [3] 2.41% | outcome [4] | max response [5] 4.9% | outcome [7] inactive [at 9.27 µM]

Nc1ncnc2c1ncn2[C@H]1CCCO1
inactive: max response [1] -0.0341% | outcome [2] | outcome [3] | outcome [4] | outcome [5] | outcome [6] | Potency [7]

COc1cc(/C=C/C(=O)O[C@H]2[C@H](O)[C@@H](CO)O[C@@]2(CO)O[C@H]2O[C@H](COC(=O)c3ccc(O)cc3)[C@@H](O)[C@H](O)[C@H]2O)cc(OC)c1OC
inactive: outcome [1] | outcome [2] | max response [3] 4.76% | max response [4] 3.54% | outcome [5] | Potency [7]

c1ccc(Nc2nc3c(s2)CCCc2[nH]ncc2-3)nc1
inactive: max response [1] -6.19% | outcome [2] | outcome [3] | outcome [4] | max response [5] 3.95% | outcome [6] | Potency [7]

C[C@@H]1O[C@@H](O[C@H]2[C@H](O[C@H]3CO[C@@H](O[C@H]4CC[C@@]5(C)C(CC[C@]6(C)C5CC[C@]57OC[C@@]8(CC[C@](C)(CO)CC85)[C@H](O)C[C@]76C)C4(C)C)[C@H](O[C@@H]4O[C@H](CO)[C@@H](O)[C@H](O)[C@H]4O)[C@H]3O)O[C@H](CO)[C@@H](O)[C@@H]2O)[C@H](O)[C@H](O)[C@H]1O (stereo partly drawn)
inactive: max response [1] -17.3% | outcome [2] | max response [3] -3.02% | max response [4] 5.69% | max response [5] 2.44% | outcome [7] inactive [at 9.27 µM]

C=C1[C@@H]2CC[C@@]3(C)[C@H](c4ccoc4)OC(=O)C[C@]13O[C@H]1CC(=O)C(C)(C)[C@H](CC(=O)OC)[C@]12C
inactive: max response [1] -0.448% | outcome [2] | outcome [3] | max response [4] -1.94% | outcome [5] | outcome [6] inactive [at 17.4 µM] | Potency [7]

CCC(NC(=O)CC(NC(=O)C(CO)NC(=O)C(CC)NC(=O)c1ccc[nH]1)c1ccccc1)C(=O)O (stereo not drawn)
inactive: max response [1] -9.47% | outcome [2] | max response [3] -0.876% | outcome [4] | outcome [5] | Potency [7]

COc1c(C)c(OCC=C(C)C)cc2c1C(=O)NC2=O
inactive: max response [1] -3.35% | outcome [2] | max response [3] -14.7% | outcome [4] | max response [5] -1.16% | Potency [7]

C[C@@H]1CC[C@]2(C)C3(C)CC[C@@]2(OC3=O)[C@@]12C[C@H](c1ccoc1)OC2=O
inactive: max response [1] -6.81% | outcome [2] | max response [3] -0.0916% | max response [4] -4.36% | max response [5] -0.649% | Potency [7]

O=c1c2cccnc2n(-c2cccc([N+](=O)[O-])c2)c(=O)n1Cc1ccncc1
inactive: outcome [1] | outcome [2] | max response [3] -29.4% | outcome [4] | max response [5] -3.44% | Potency [7]

Reference: PubChem BioAssay (NCATS)
